# Results as given in PubChem BioAssay.
# Tests used:
# [1] = test system: Human papillomavirus type 1a protein E7 (residues 44-93); assay: small molecules binding HPV E7 44-93 – biochemical, small-molecule microarray, residues 44-93, 635 nm fluorescence, primary screen (AID 1108); conditions: fluorescence 635 nm, higher = more signal;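 further: E7 fragment applied at 1 µg/mL in TBST for 1 h at 4 C; score combines spot fluorescence with its signal to noise ratio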
# [2] = hepatitis C replication reporter changes, two-sided – Huh7 cells, luciferase reporter, HCV replication inhibitor project, primary screen (AID 1109); conditions: Huh7 HCV replicon luciferase reporter, 48 h; higher = more signal;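 further: huh7 hepatoma cells harbouring a luciferase neomycin HCV replicon reporter; luciferase luminescence as measure of HCV replicon replication; test concentration not given here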
# [3] = target: Left-right determination factor 2 (Homo sapiens) (UniProt O00292); assay: small molecules binding LEFTY2 protein – biochemical, small-molecule microarray, 635 nm fluorescence scan, primary screen (AID 1110); conditions: higher = more signal
# [4] = target: Calmodulin-1 (Homo sapiens) (UniProt P0DP23); assay: small molecules binding calmodulin-1 with EGTA – biochemical, small-molecule microarray, Cy5-labelled CALM1, profiling panel (AID 1111); conditions: Cy5-CALM1 binding fluorescence, higher = more signal;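 further: labelled calmodulin applied in Tris saline Tween buffer holding calcium plus EGTA and DTT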
# [5] = target: Calmodulin-1 (Homo sapiens) (UniProt P0DP23); assay: small molecules binding Ca-loaded calmodulin-1 – biochemical, small-molecule microarray, Cy5-labelled CALM1, plus calcium, artefact control for SMM control-protein annotation, profiling panel (AID 1112); conditions: Cy5-CALM1 binding fluorescence, higher = more signal;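 further: score merges spot fluorescence with signal to noise from triplicate slides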
# [6] = probe aWnt5a binding to arrayed compounds – biochemical, biotinylated probe, 635/667 nm fluorescence, primary screen (AID 1113); conditions: small-molecule microarray, higher = more signal;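 further: score merges 667 nm fluorescence intensity with signal-to-noise per printed feature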
# [7] = probe aShh binding to arrayed compounds – biochemical, biotinylated probe, 635/667 nm fluorescence, primary screen (AID 1114); conditions: small-molecule microarray, higher = more signal;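 further: probe is biotin-labelled aShh protein from a stem cell growth factor screen; measures binding of labelled protein to compounds printed on the slide; score merges feature fluorescence at 667 nm with signal-to-noise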
# [8] = probe aNog binding to arrayed compounds – biochemical, biotinylated probe, 635/667 nm fluorescence, primary screen (AID 1115); conditions: small-molecule microarray, higher = more signal;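 further: probe is biotinylated aNog protein used at 0.15 µg/mL for 1 h at 4 C; z-score combines 667 nm fluorescence of each spot with its signal to noise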
# [9] = target: Torsin-1A-interacting protein 1 (Homo sapiens) (UniProt Q5JTV8); assay: compound microarray binding of lysate hLAP1 – cell lysate, small-molecule microarray, COS7 lysate, 635/667 nm fluorescence, primary screen (AID 1116); conditions: 635 nm fluorescence, higher = more signal
# [10] = target: Alpha-bungarotoxin (Bungarus multicinctus) (UniProt P60615); assay: compounds binding labelled alpha-BTX control protein – biochemical, small-molecule microarray, Alexa647 label, 635/667 nm fluorescence, artefact control for SMM control protein annotation, profiling panel (AID 1117); conditions: alpha-BTX-A647 binding fluorescence, higher = more signal
# Alpha-bungarotoxin (Bungarus multicinctus), sequence (P60615 whole entry, looked up): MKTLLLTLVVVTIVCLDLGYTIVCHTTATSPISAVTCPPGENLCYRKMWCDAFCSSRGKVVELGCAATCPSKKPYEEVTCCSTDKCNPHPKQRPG
# Torsin-1A-interacting protein 1 (Homo sapiens), sequence (Q5JTV8 whole entry, looked up): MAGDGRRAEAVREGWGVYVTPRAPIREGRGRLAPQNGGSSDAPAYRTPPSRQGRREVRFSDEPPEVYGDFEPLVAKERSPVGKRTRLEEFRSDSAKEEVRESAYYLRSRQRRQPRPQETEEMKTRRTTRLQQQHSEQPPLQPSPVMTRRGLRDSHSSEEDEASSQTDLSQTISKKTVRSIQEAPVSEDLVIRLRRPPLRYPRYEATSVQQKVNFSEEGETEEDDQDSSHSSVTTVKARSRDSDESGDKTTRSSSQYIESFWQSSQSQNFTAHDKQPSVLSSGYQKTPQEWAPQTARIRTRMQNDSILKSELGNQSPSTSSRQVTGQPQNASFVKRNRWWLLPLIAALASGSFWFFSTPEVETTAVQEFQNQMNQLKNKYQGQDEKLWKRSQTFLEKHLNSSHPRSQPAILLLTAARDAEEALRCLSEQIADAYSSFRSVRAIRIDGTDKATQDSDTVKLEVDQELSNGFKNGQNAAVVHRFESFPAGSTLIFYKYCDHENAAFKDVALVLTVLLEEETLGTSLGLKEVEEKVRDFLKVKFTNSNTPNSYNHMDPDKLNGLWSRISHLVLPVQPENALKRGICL
# Left-right determination factor 2 (Homo sapiens), sequence (O00292 whole entry, looked up): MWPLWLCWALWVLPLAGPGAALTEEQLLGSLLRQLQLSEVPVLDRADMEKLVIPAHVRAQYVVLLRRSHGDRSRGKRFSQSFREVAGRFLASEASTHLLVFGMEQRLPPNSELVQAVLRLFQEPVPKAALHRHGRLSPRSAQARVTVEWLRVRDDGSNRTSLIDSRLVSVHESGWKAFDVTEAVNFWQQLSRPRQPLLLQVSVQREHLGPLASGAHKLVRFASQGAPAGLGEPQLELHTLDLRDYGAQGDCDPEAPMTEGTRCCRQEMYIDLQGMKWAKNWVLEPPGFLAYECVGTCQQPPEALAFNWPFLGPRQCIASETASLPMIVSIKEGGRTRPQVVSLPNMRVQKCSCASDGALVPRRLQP
Compound,composite z-score [1],z-score [2],composite z-score [3],composite z-score [4],composite z-score [5],composite z-score [6],composite z-score [7],composite z-score [8],composite z-score [9],composite z-score [10]
CC1CC/C=C\[C@H]2OC34C=CCN(C(C)C)C(=O)[C@H]3N(C(C)CO)C(=O)[C@@H]4C2C(=O)O1 (stereo not given in full),-0.607,-1.43,-0.334,-0.174,-0.824,-0.128,-0.304,-0.0381,0.0726,-0.215
CN1C(=O)C2C=CC(C(O)COCc3ccccc3)N(Nc3ccc([N+](=O)[O-])cc3[N+](=O)[O-])C2C1=O (stereo not given),0.826,-0.295,-0.759,-0.528,-0.626,0.173,-0.328,0.702,0.503,0.814
O=C(N1CCOCC1)[C@]1(CCS(=O)(=O)c2ccccc2)N=C(c2ccc(OCCCO)cc2)O[C@@H]1c1ccccc1,0.794,-0.954,-0.685,1.52,1.14,-0.0445,0.123,-0.087,2.3,1.82
C[C@]1(C(=O)NC2CC2)c2ccccc2C(=O)N(Cc2cc(F)cc(C(F)(F)F)c2)[C@H]1c1ccc(CO)cc1,1.49,-0.782,-1.59,-0.448,0.0045,-0.187,-0.469,-0.658,-0.65,-0.442
CCCC=C(CCC)[C@@H](NC(=O)c1ccc(C(=O)OC)cc1)c1ccc(C(=O)OC)cc1,0.981,-0.682,-0.634,1.48,1.06,0.313,1.45,-0.316,0.253,-0.037
C=C(CC1([C@@H](NP(=O)(c2ccccc2)c2ccccc2)[C@H]2C[C@@H]2CCCC)CC1)c1cccc(OC)c1,0.812,-1.79,-0.872,1.48,0.691,0.103,0.313,1.46,0.182,-0.306
COC(=O)C(CC#Cc1ccc2c(c1)[C@]1(C(=O)N2)[C@H](C(=O)N2CCN(c3ncccn3)CC2)[C@H]2C(=O)O[C@H](c3ccccc3)[C@H](c3ccccc3)N2[C@@H]1c1ccc(O)cc1)C(=O)OC,0.335,-1.66,0.813,2.18,1.36,0.436,0.87,1.16,2.45,2.29
COC(=O)C1=CC(CCCO)=CC(c2ccc(CN3CCCC3)cc2)N(C)C=C1C(=O)OC (stereo not given),1.3,-0.979,0.0465,1,0.316,0.002,0.582,0.776,1.66,0.57
CCCCC(=C=CC[C@@H](O)c1ccccc1OCCO)C[C@@H](O)c1ccccn1,0.361,-1.61,-0.139,-0.408,-0.669,-0.113,-0.0904,-0.108,-0.194,0.888
COc1ccc(C(O)C2C=CC3C(=O)N(C)C(=O)C3N2Nc2ccccc2)cc1 (stereo not given),1.22,-1.14,-0.132,0.675,0.283,0.0792,0.462,1.76,0.916,1.38
CN1C(=O)C2C(C1=O)C1C=C(CCCO)C2C(C2CC2)N1C (stereo not given),-0.524,0.669,-0.151,0.394,0.535,-0.328,0.0062,-0.0477,2.83,-0.685
COc1ccc(CCNC(=O)[C@@H]2c3ccccc3C(=O)N(Cc3cc(F)cc(C(F)(F)F)c3)[C@H]2c2ccc(CO)cc2)cc1,0.45,-0.989,0.262,1.05,0.197,0.0438,-0.314,1.86,1.59,0.715
C=CC[C@]12N=C(c3ccc(OCCCO)cc3)O[C@H]1c1ccccc1N(CCC)C2=O,0.685,-1.99,0.546,0.117,-0.267,0.0344,0.187,0.993,1.46,0.666
COc1ccc(C(=O)Nc2ccc(CN3C(=O)[C@]4(O[C@H](CC(=O)N(CCO)Cc5ccccc5)[C@@H]([Si](C)(C)c5ccc(OC)cc5)[C@@H]4C)c4ccccc43)cc2)cc1,1.37,-3.71,0.803,-0.0162,-0.46,0.0354,0.108,0.0326,0.811,0.543
COCCCNC(=O)[C@@]1(CCC(=O)OC(C)(C)C)N=C(c2ccc(OCCCO)cc2)O[C@H]1c1ccccc1,1.37,-0.618,-0.926,1.1,0.783,-0.0566,0.123,1.83,1.49,1.32
O=C(O)C1=CC[C@H]2C(=O)N(c3ccccc3)C(=O)[C@@H]12,1.37,0.49,0.412,0.661,-0.388,0.155,0.369,0.883,0.769,0.955
CCCCCCc1nc(-c2ccc(OC)nc2)c(C)c2c1[Si](C(C)C)(C(C)C)OC2,-0.329,-0.603,0.445,-0.0398,-0.257,-0.0462,-0.154,-0.129,-0.391,-0.304

Compound,composite z-score [1],z-score [2],composite z-score [3],composite z-score [4],composite z-score [5],composite z-score [6],composite z-score [7],composite z-score [8],composite z-score [9],composite z-score [10]
C[C@H]1C2[C@H](Cc3ccccc3)NC(=O)[C@]23C(=O)N[C@@H](Cc2ccccc2)C(=O)N2CCC[C@H]2C(=O)NC/C=C/CC/C=C/C3[C@@H]2O[C@]12C (stereo not given in full),0.611,-0.382,0.148,-0.133,-0.945,-0.156,-0.221,-0.0503,0.0565,0.857
COCCOC(=O)N1C(=O)[C@@]2(c3cc(C#CC4=CCCCC4)ccc31)[C@H](c1ccc(O)cc1)N1[C@H](c3ccccc3)[C@H](c3ccccc3)OC(=O)[C@H]1[C@@H]2C(=O)N1CCc2cc(OC)c(OC)cc2C1,1.06,-0.993,-0.231,1.12,0.516,-0.0332,0.0796,0.453,2.23,0.924
COCCOC(=O)N1C(=O)[C@@]2(c3cc(C#CCC(C(=O)OC)C(=O)OC)ccc31)[C@H](c1ccc(O)cc1)N1[C@H](c3ccccc3)[C@H](c3ccccc3)OC(=O)[C@H]1[C@@H]2C(=O)N1CCc2cc(OC)c(OC)cc2C1,0.438,-0.284,1.04,0.505,0.781,0.0215,0.0898,-0.366,1.54,1.36
C=CCOC(=O)[C@H]1[C@@H]2C(=O)O[C@@H](c3ccccc3)[C@@H](c3ccccc3)N2[C@@H](c2ccc(OCCOC(=O)[C@@H]3C[C@@H]4C(=O)N[C@@H](Cc5ccccc5)C(=O)N4[C@@H]3c3ccc(O)cc3)cc2)[C@]12C(=O)Nc1ccc(I)cc12,1.27,-1.64,0.898,0.367,0.242,-0.152,-0.154,-0.432,-0.164,0.875
O=C(c1ccccc1)N1Cc2ccccc2C[C@@]2(N=C(c3ccc(OCCCO)cc3)O[C@H]2c2ccccc2)C1=O,1.38,-2.91,0.821,2.64,-0.249,-0.0515,0.0483,-0.432,2.39,1.01
COC(=O)C(CC#Cc1ccc2c(c1)[C@]1(C(=O)N2)[C@H](c2ccc(OCCO)cc2)N2[C@H](c3ccccc3)[C@H](c3ccccc3)OC(=O)[C@H]2[C@@H]1C(N)=O)C(=O)OC,1.41,-1.68,-0.584,0.627,-0.113,-0.156,-0.123,-0.14,-0.358,1.4
CCc1cccc(NC(=O)O[C@H]2[C@H](OC(=O)Nc3ccccc3-c3ccccc3)[C@H](OC(=O)Nc3ccccc3-c3ccccc3)[C@@H](OC)O[C@@H]2CO)c1,1.42,-1.95,0.588,1.44,-0.301,0.179,0.0796,-0.318,1.81,1.29
C=CCNC(=O)[C@@H]1[C@H]2C(=O)O[C@H](c3ccccc3)[C@H](c3ccccc3)N2[C@H](c2ccc(O)cc2)[C@@]12C(=O)Nc1ccc(C#CC3=CCCCC3)cc12,1.44,-2.61,0.385,1.1,0.683,0.171,1.85,2.03,1.58,1.9
CCCCN1CC=CC23O[C@@H]4/C=C\CCC(C)OC(=O)C4[C@H]2C(=O)N(CCO)[C@@H]3C1=O (stereo not given in full),-0.391,-0.58,-0.99,-0.896,-0.272,-0.171,-0.2,0.171,3.55,-0.238
COc1cc2c(cc1O)C(C)N(Cc1sc3ccccc3c1Cl)CC2 (stereo not given),-1.91,-0.728,-1.41,1.23,0.869,-0.117,0.075,0.426,-0.216,0.201
C=C(COC)C(=O)CC[C@@H](OC(=O)c1ccccc1-c1ccccc1C(=O)O)c1ccccc1OCCO,0.933,-1.91,0.585,-0.537,-1.2,-0.232,-0.17,0.153,3.7,-0.217
COc1cccc(C)c1NC(=O)O[C@H]1[C@H](OC(=O)Nc2ccccc2)[C@@H](OC(=O)Nc2ccccc2)[C@@H](OC)O[C@@H]1CO,1.52,-2.72,0.508,1.13,-0.271,0.0321,0.157,0.0023,2.17,1.31
Cc1ccc(S(=O)(=O)N2[C@@H](c3ccccc3)C(C(=O)O)=C[C@H]2C(C)(C)C)cc1,1.15,-1.25,0.261,2.24,0.75,-0.0718,-0.107,-0.0252,1.49,1.94
CCOC(=O)C1=CCC(c2cccn2C(=O)OC(C)(C)C)N(S(=O)(=O)c2ccc(C)cc2)C1 (stereo not given),0.18,-3.94,0.379,0.864,0.439,-0.104,0.428,1.21,1.52,2.21
C=CCNC(=O)[C@@H]1[C@H]2C(=O)O[C@H](c3ccccc3)[C@H](c3ccccc3)N2[C@H](c2ccc(OCCO)cc2)[C@@]12C(=O)Nc1ccc(C#CC3=CCCCC3)cc12,0.0834,-2.53,0.413,1.62,0.107,-0.012,0.103,0.843,0.803,2.23
COC(=O)c1ccc(OC)c(/C=C\CC(OC(=O)c2ccncc2)c2ccccc2)c1 (stereo not given),-0.734,-1.91,0.684,-1.05,0.157,-0.101,-0.206,-0.183,0.187,2.12
CCOC(=O)C[C@H]1[C@H](OC(=O)c2ccccc2-c2ccccc2)[C@@H](NC(=O)CC(C)C)c2cc(OCCCO)ccc2N1C(=O)c1ccccc1,0.0819,-0.783,0.466,-0.0923,-0.497,-0.124,-0.289,-0.189,0.222,0.23
